Results from PubChem BioAssay.
A number with no mark means an inactive call. Calls of active or inactive are those of the source.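 Rule for the calls, unless noted: active = growth inhibition above 50% at the single 2 µM test dose, taken to imply half-maximal potency below 2 µM; inactive = the rest.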

Assay: antimalarial activity against Dd2 strain (AID 2302);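 note: 0% = DMSO untreated growth and 100% = chloroquine plus artemisinin killed control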
Conditions: P. falciparum Dd2 in RBCs, LDH growth readout, 72 h; at 2 µM; hits give high values
In the case of `Cc1ccc(NC(=O)c2ccc(Cl)c(Cl)c2)cc1-c1ccc(C(=O)Nc2ccncc2)cc1`, the growth inhibition is reported as 79% (active).
With `O=C(/C=C/c1ccc(C(F)(F)F)cc1)N1CCC(CCN2CCC(c3c[nH]c4ccccc34)CC2)CC1` the growth inhibition was 77% (active).
For `O=C(/C=C/c1ccc(Cl)c(Cl)c1)NC1CCN(Cc2cccc(O)c2)CC1`, the growth inhibition was -1%.
With `Cc1cccc2[nH]c(-c3ccc(-c4cccc(NC(=O)Nc5ccsc5)c4)cc3)nc12` the growth inhibition was 24%.
With `COc1ccc2nccc([C@@H](O)CN3CCC(NCc4ccc5c(c4)OCCO5)CC3)c2c1` the growth inhibition was 92% (active).
With `CCN(c1ccc(F)cc1)S(=O)(=O)c1cc(Br)cc2c1N(C(=O)C1CC1)CC2` the growth inhibition was 79% (active).
In the case of `Cn1c(=N)n(CC(=O)N2CCc3ccc(Cl)cc3C2Cc2ccc(Cl)c(Cl)c2)c2ccccc21` (stereo not given), the growth inhibition is reported as 52% (active).
With `COc1cc(C(=O)N2CCN(C(C)C)CC2)ccc1CN(C)CCCN1CCN(c2cccc(Cl)c2Cl)CC1` the growth inhibition was 87% (active).
Molecule `O=C(NCCc1ccccc1)N(Cc1ccc(-c2cccc(CN3CCNCC3)c2)cc1)C1CCN(Cc2ccccc2)CC1` has a growth inhibition of 29%.
For `Cc1cc(N2CCCC2)nc(Nc2ccc(NC(=O)c3ccccc3)cc2)n1`, the growth inhibition was 65% (active).
`O=C(Cc1ccccc1)NC(CCN1CCC(O)(c2cccc(C(F)(F)F)c2)CC1)c1ccc(Cl)c(Cl)c1` (stereo not given) showed a growth inhibition of 32%.
In the case of `Oc1ccc(CN2CC[C@@H](N3CCN(CCc4ccccc4)CC3)[C@H](O)C2)cc1Cl`, the growth inhibition is reported as 77% (active).
In the case of `Oc1c(C(Nc2nc3ccccc3s2)c2ccccc2)ccc2cccnc12` (stereo not given), the growth inhibition is reported as 83% (active).
With `CN(C)C(CNC(=O)c1cc(-c2ccncc2)c(-c2ccc(NC(=O)Nc3cccc(Cl)c3)cc2)o1)c1ccccc1` (stereo not given) the growth inhibition was 100% (active).
With `COc1cc(NC(=O)c2sc(-c3ccc(Cl)cc3)cc2NC(=O)c2ccncc2)ccc1OCCN1CCCC1` the growth inhibition was 100% (active).
For `Cc1cc(NN=Cc2ccccc2Cl)c2ccccc2n1`, the growth inhibition was 30%.
`Cc1cc(NN=Cc2ccc([N+](=O)[O-])cc2)c2ccc(F)cc2n1` gave a growth inhibition of 22%.
With `COc1ccc(C(=O)N2CCc3cc4nccc(N5CCN6CCC[C@H]6C5)c4cc32)cc1` the growth inhibition was 50% (active).
Work on `O=C(Nc1cccc(-c2ccc(-c3nc4ccc(F)cc4[nH]3)cc2)c1)Nc1ccc(Cl)c(Cl)c1` yielded a growth inhibition of 49%.
For `Cc1ccc(Cn2ncc(NC3CCNCC3)c(Cl)c2=O)cc1NC(=O)Nc1ccc(-c2ccccc2)cc1`, the growth inhibition was 61% (active).
For `CCCCNS(=O)(=O)c1ccc(NC(=O)c2cc([N+](=O)[O-])ccc2Cl)cc1`, the growth inhibition was 47%.
For `CCNc1cc(C)nc(Nc2ccc(NC(=O)C3CCCC3)cc2)n1`, the growth inhibition was 69% (active).
In the case of `COc1ccc(-n2nc(C(=O)NCCC3=CCCCC3)c3ccccc3c2=O)cc1`, the growth inhibition is reported as 59% (active).
Work on `O=C(NCC1CCN(Cc2ccsc2)C1)c1cc(-c2cccc(C(F)(F)F)c2)cs1` (stereo not given) yielded a growth inhibition of 15%.
With `COc1cc(NC(=O)/C=C/c2cccc3cc[nH]c23)ccc1OCCN(C(C)C)C(C)C` the growth inhibition was 51% (active).
For `C=CCOC(=O)O[C@@H]1[C@@H](OC(=O)OCC=C)[C@@H](OC)O[C@H](COC(c2ccccc2)(c2ccccc2)c2ccccc2)[C@H]1OC(=O)OCC=C`, the growth inhibition was 96% (active).
With `O=C(Nc1cccnc1)c1cn(-c2ccccc2)nc1-c1cccs1` the growth inhibition was 61% (active).
With `O=C(CN1CCCC1)Nc1cccc(C(=O)Nc2cccc(C(F)(F)F)c2)c1` the growth inhibition was 83% (active).
In the case of `O=S(=O)(Nc1cccc(CCN2CCC(N3CCCCC3)CC2)c1)c1cccc(C(F)(F)F)c1`, the growth inhibition is reported as 13%.
For `Cc1cc(Cl)ccc1OC(C)C(=O)N1CCc2ccccc21` (stereo not given), the growth inhibition was 78% (active).
For `COc1cc2nc(N(C)Cc3cccc(I)c3)nc(N)c2cc1OC`, the growth inhibition was 88% (active).
With `O=C(Nc1cccc(OC2CCN(Cc3ccsc3)CC2)c1)c1ccc(C(F)(F)F)cc1` the growth inhibition was 5%.
In the case of `CC(C)CCN(Cc1cncn1Cc1ccccc1F)C(=O)c1cncc(-c2ccccc2)c1`, the growth inhibition is reported as 3%.
For `Clc1nc2ccccn2c1C=Cc1ccc2ccccc2n1`, the growth inhibition was 75% (active).
In the case of `COc1ccc(-c2cc(Nc3nc(-c4cccc(Cl)c4)nc4ccccc34)ccn2)cc1`, the growth inhibition is reported as 17%.
`COc1ccc(NC(=O)/C=C/c2ccccc2Cl)cc1OCCN1CCC(N2CCCC2)CC1` showed a growth inhibition of 23%.
With `O=C(Nc1cccc(-c2cccc(-c3nc4ccccc4[nH]3)c2)c1)Nc1ccc(Cl)c(Cl)c1` the growth inhibition was 98% (active).
With `CCNC(=O)c1ccc(-n2nc(C)cc2-c2ccccc2)cc1` the growth inhibition was 54% (active).
With `CCN(CC)C(=NCCCCCCN=C(NC(N)=NCc1ccc(Cl)cc1)N(CC)CC)NC(N)=NCc1ccc(Cl)cc1` the growth inhibition was 100% (active).
With `O=C(/C=C/c1ccc(Cl)c(Cl)c1)NCCCCCCN1CCCN(C(=O)Nc2cccc(Cl)c2)CC1` the growth inhibition was 2%.

Assay: human hepatoma cell viability loss – ATP luminescence, cytotoxicity control for P. falciparum antimalarial project, primary screen (AID 2303;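 active = inhibition above 50%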;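 note: 0% = DMSO wells and 100% = digitonin-killed cells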)
Conditions: HepG2 viability, 24-48 h, at 10 µM, hits give high values
`Cc1ccc(NC(=O)c2ccc(Cl)c(Cl)c2)cc1-c1ccc(C(=O)Nc2ccncc2)cc1` gave an inhibition of 39%.
For `O=C(/C=C/c1ccc(C(F)(F)F)cc1)N1CCC(CCN2CCC(c3c[nH]c4ccccc34)CC2)CC1`, the inhibition was 70% (active).
`O=C(/C=C/c1ccc(Cl)c(Cl)c1)NC1CCN(Cc2cccc(O)c2)CC1` gave an inhibition of -3%.
Molecule `Cc1cccc2[nH]c(-c3ccc(-c4cccc(NC(=O)Nc5ccsc5)c4)cc3)nc12` has an inhibition of 24%.
Molecule `COc1ccc2nccc([C@@H](O)CN3CCC(NCc4ccc5c(c4)OCCO5)CC3)c2c1` has an inhibition of 9%.
`CCN(c1ccc(F)cc1)S(=O)(=O)c1cc(Br)cc2c1N(C(=O)C1CC1)CC2` showed an inhibition of -16%.
With `Cn1c(=N)n(CC(=O)N2CCc3ccc(Cl)cc3C2Cc2ccc(Cl)c(Cl)c2)c2ccccc21` (stereo not given) the inhibition was 99% (active).
In the case of `COc1cc(C(=O)N2CCN(C(C)C)CC2)ccc1CN(C)CCCN1CCN(c2cccc(Cl)c2Cl)CC1`, the inhibition is reported as 56% (active).
Molecule `O=C(NCCc1ccccc1)N(Cc1ccc(-c2cccc(CN3CCNCC3)c2)cc1)C1CCN(Cc2ccccc2)CC1` has an inhibition of 27%.
For `Cc1cc(N2CCCC2)nc(Nc2ccc(NC(=O)c3ccccc3)cc2)n1`, the inhibition was 26%.
For `O=C(Cc1ccccc1)NC(CCN1CCC(O)(c2cccc(C(F)(F)F)c2)CC1)c1ccc(Cl)c(Cl)c1` (stereo not given), the inhibition was 25%.
In the case of `Oc1ccc(CN2CC[C@@H](N3CCN(CCc4ccccc4)CC3)[C@H](O)C2)cc1Cl`, the inhibition is reported as 0%.
With `Oc1c(C(Nc2nc3ccccc3s2)c2ccccc2)ccc2cccnc12` (stereo not given) the inhibition was 45%.
`CN(C)C(CNC(=O)c1cc(-c2ccncc2)c(-c2ccc(NC(=O)Nc3cccc(Cl)c3)cc2)o1)c1ccccc1` (stereo not given) showed an inhibition of 12%.
With `COc1cc(NC(=O)c2sc(-c3ccc(Cl)cc3)cc2NC(=O)c2ccncc2)ccc1OCCN1CCCC1` the inhibition was 100% (active).
Molecule `Cc1cc(NN=Cc2ccccc2Cl)c2ccccc2n1` has an inhibition of -3%.
`Cc1cc(NN=Cc2ccc([N+](=O)[O-])cc2)c2ccc(F)cc2n1` showed an inhibition of -3%.
`COc1ccc(C(=O)N2CCc3cc4nccc(N5CCN6CCC[C@H]6C5)c4cc32)cc1` showed an inhibition of 1%.
With `O=C(Nc1cccc(-c2ccc(-c3nc4ccc(F)cc4[nH]3)cc2)c1)Nc1ccc(Cl)c(Cl)c1` the inhibition was 79% (active).
`Cc1ccc(Cn2ncc(NC3CCNCC3)c(Cl)c2=O)cc1NC(=O)Nc1ccc(-c2ccccc2)cc1` showed an inhibition of 18%.
For `CCCCNS(=O)(=O)c1ccc(NC(=O)c2cc([N+](=O)[O-])ccc2Cl)cc1`, the inhibition was 12%.
`CCNc1cc(C)nc(Nc2ccc(NC(=O)C3CCCC3)cc2)n1` showed an inhibition of 13%.
For `COc1ccc(-n2nc(C(=O)NCCC3=CCCCC3)c3ccccc3c2=O)cc1`, the inhibition was 0%.
For `O=C(NCC1CCN(Cc2ccsc2)C1)c1cc(-c2cccc(C(F)(F)F)c2)cs1` (stereo not given), the inhibition was 37%.
`COc1cc(NC(=O)/C=C/c2cccc3cc[nH]c23)ccc1OCCN(C(C)C)C(C)C` gave an inhibition of 11%.
`C=CCOC(=O)O[C@@H]1[C@@H](OC(=O)OCC=C)[C@@H](OC)O[C@H](COC(c2ccccc2)(c2ccccc2)c2ccccc2)[C@H]1OC(=O)OCC=C` gave an inhibition of 5%.
Work on `O=C(Nc1cccnc1)c1cn(-c2ccccc2)nc1-c1cccs1` yielded an inhibition of 3%.
In the case of `O=C(CN1CCCC1)Nc1cccc(C(=O)Nc2cccc(C(F)(F)F)c2)c1`, the inhibition is reported as 9%.
`O=S(=O)(Nc1cccc(CCN2CCC(N3CCCCC3)CC2)c1)c1cccc(C(F)(F)F)c1` gave an inhibition of 25%.
Molecule `Cc1cc(Cl)ccc1OC(C)C(=O)N1CCc2ccccc21` (stereo not given) has an inhibition of 8%.
For `COc1cc2nc(N(C)Cc3cccc(I)c3)nc(N)c2cc1OC`, the inhibition was 7%.
In the case of `O=C(Nc1cccc(OC2CCN(Cc3ccsc3)CC2)c1)c1ccc(C(F)(F)F)cc1`, the inhibition is reported as 25%.
In the case of `CC(C)CCN(Cc1cncn1Cc1ccccc1F)C(=O)c1cncc(-c2ccccc2)c1`, the inhibition is reported as 1%.
Work on `Clc1nc2ccccn2c1C=Cc1ccc2ccccc2n1` yielded an inhibition of -31%.
Molecule `COc1ccc(-c2cc(Nc3nc(-c4cccc(Cl)c4)nc4ccccc34)ccn2)cc1` has an inhibition of 3%.
With `COc1ccc(NC(=O)/C=C/c2ccccc2Cl)cc1OCCN1CCC(N2CCCC2)CC1` the inhibition was 22%.
With `O=C(Nc1cccc(-c2cccc(-c3nc4ccccc4[nH]3)c2)c1)Nc1ccc(Cl)c(Cl)c1` the inhibition was 78% (active).
Molecule `CCNC(=O)c1ccc(-n2nc(C)cc2-c2ccccc2)cc1` has an inhibition of 11%.
Molecule `CCN(CC)C(=NCCCCCCN=C(NC(N)=NCc1ccc(Cl)cc1)N(CC)CC)NC(N)=NCc1ccc(Cl)cc1` has an inhibition of 18%.
`O=C(/C=C/c1ccc(Cl)c(Cl)c1)NCCCCCCN1CCCN(C(=O)Nc2cccc(Cl)c2)CC1` showed an inhibition of 26%.
